Measurements from the supplement of paper PMC12494721.
Counter-ions that a name gives are not always drawn.

Experiments:
Conditions in all cases: incubation time: 27 h, anaerobic, 37 °C;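 for the amine columns active = adjusted P below 0.05 in both replicates with a change the same way and a mean fold change under 0.8 or over 1.25; inactive = the rest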
[1] = tested on: Clostridium sporogenes DSM 1664; assay: growth (OD595) fold change vs plate DMSO controls (fold change (ratio)); higher = more growth
How it was run: (§1)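 Growth is expressed as the fold change relative to the median of the DMSO control wells on each plate. Cultures in mGAM were grown anaerobically in 96-well plates for 27 h at 37 °C, shaken, and read at 595 nm. Readings were blank-subtracted, corrected for compound background with 20 µM compound solutions in water, and converted to OD with a calibration factor of 5. Fold changes above 1.5 were set to NA, and each value is the mean of 2 biological replicates.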

Escherichia coli IAI1 [2] = assay: as above
How it was run: as §1

[3] = tested on: Klebsiella aerogenes DSM 30053; assay: as above
How it was run: as §1

[4] = tested on: Ruminococcus gnavus DSM 108212; assay: as above
How it was run: as §1

[5] = tested on: Klebsiella aerogenes DSM 30053; assay: fold change of Histamine concentration vs plate DMSO controls (fold change (ratio)); higher = more amine produced, active = hit call of the paper (significant change in both replicates, either direction)
How it was run: (§2)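 Anaerobic mGAM cultures of four gut bacterial strains were grown at 37 °C for 27 h in 80 µL wells, starting at OD 0.1 before 1:1 dilution. Compounds were at 20 µM final (sweeteners 50 µM). Whole cultures were extracted with cold acetonitrile/methanol containing 0.1% formic acid and centrifuged. Amines were quantified by LC–triple-quadrupole MS (dynamic MRM) against external calibration curves and drift-corrected within batch. Each value is the fold change versus plate DMSO controls, averaged over 2 biological replicates.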

[6] = tested on: Clostridium sporogenes DSM 1664; assay: fold change of Tryptamine concentration vs plate DMSO controls (fold change (ratio)); higher = more amine produced, active = hit call of the paper (significant change in both replicates, either direction)
How it was run: as §2

[7] = tested on: Ruminococcus gnavus DSM 108212; assay: as above
How it was run: as §2

Escherichia coli IAI1 [8] = assay: fold change of Putrescine concentration vs plate DMSO controls (fold change (ratio)); higher = more amine produced, active = hit call of the paper (significant change in both replicates, either direction)
How it was run: as §2

[9] = tested on: Klebsiella aerogenes DSM 30053; assay: as above
How it was run: as §2

Escherichia coli IAI1 [10] = assay: fold change of Cadaverine concentration vs plate DMSO controls (fold change (ratio)); higher = more amine produced, active = hit call of the paper (significant change in both replicates, either direction)
How it was run: as §2

[11] = tested on: Klebsiella aerogenes DSM 30053; assay: as above
How it was run: as §2

[12] = tested on: Ruminococcus gnavus DSM 108212; assay: fold change of 2-Phenylethylamine concentration vs plate DMSO controls (fold change (ratio)); higher = more amine produced, active = hit call of the paper (significant change in both replicates, either direction)
How it was run: as §2

Row | SMILES | growth [1] | growth (Escherichia coli IAI1 [2]) | growth [3] | growth [4] | fold change of Histamine concentration [5] | fold change of Tryptamine concentration [6] | fold change of Tryptamine concentration [7] | fold change of Putrescine concentration (Escherichia coli IAI1 [8]) | fold change of Putrescine concentration [9] | fold change of Cadaverine concentration (Escherichia coli IAI1 [10]) | fold change of Cadaverine concentration [11] | fold change of 2-Phenylethylamine concentration [12]
1 | CCN(CC)C(=O)c1cccnc1 [Nikethamide] (20 µM) | 1.07 | 1.01 | 0.998 | 1.13 | 1.02 (inactive) | 1.05 (inactive) | 1.05 (inactive) | 1.06 (inactive) | 1 (inactive) | 1.08 (inactive) | 0.993 (inactive) | 1.08 (inactive)
2 | Cc1cc2c(s1)Nc1ccccc1N=C2N1CCN(C)CC1 [Olanzapine] (20 µM) | 1.16 | 1.13 | 1.04 | 1.19 | 0.961 (inactive) | 0.966 (inactive) | 0.922 (inactive) | 1.04 (inactive) | 0.988 (inactive) | 0.945 (inactive) | 0.999 (inactive) | 0.944 (inactive)
3 | C[C@]12CC[C@@H]3c4ccc(O)cc4C[C@@H](CCCCCCCCC[S+]([O-])CCCC(F)(F)C(F)(F)F)[C@H]3[C@@H]1CC[C@@H]2O (stereo partly drawn) [Fulvestrant] (20 µM) | 1.25 | 1.06 | 1.03 | 1.13 | 0.97 (inactive) | 0.98 (inactive) | 1.2 (inactive) | 0.954 (inactive) | 0.979 (inactive) | 0.974 (inactive) | 1.02 (inactive) | 1.21 (inactive)
4 | COc1ccccc1OCC(O)CO (stereo not drawn) [Guaifenesin] (20 µM) | 1.09 | 0.954 | 0.98 | 1.03 | 1.05 (inactive) | 1.04 (inactive) | 1.05 (inactive) | 1.04 (inactive) | 1.01 (inactive) | 0.991 (inactive) | 0.988 (inactive) | 1.1 (inactive)
5 | CCC(=O)O[C@@H]1CC(=O)O[C@H](C)C/C=C/C=C/[C@H](O)[C@H](C)C[C@H](CC=O)[C@H](O[C@@H]2O[C@H](C)[C@@H](O[C@H]3C[C@@](C)(O)[C@@H](OC(=O)CC)[C@H](C)O3)[C@H](N(C)C)[C@H]2O)[C@H]1OC [Midecamycin] (20 µM) | 0.00179 | 0.905 | 0.965 | 0.164 | 0.412 (active) | 0.0271 (active) | 0.143 (active) | 0.909 (inactive) | 1.06 (inactive) | 1.05 (inactive) | 1.05 (inactive) | 0.141 (active)
6 | c1ccc2cc3ccccc3cc2c1 [Anthracene] (20 µM) | 1.03 | 1.04 | 0.993 | 0.985 | 1.03 (inactive) | 1.03 (inactive) | 1.02 (inactive) | 1.01 (inactive) | 0.986 (inactive) | 0.976 (inactive) | 1.02 (inactive) | 0.963 (inactive)
7 | CCCCNc1c(C(=O)OCC)c(C)nc2c1cnn2CC [Tracazolate hydrochloride] (20 µM) | 1.14 | 0.998 | 1.01 | 0.943 | 0.977 (inactive) | 0.933 (inactive) | 1.08 (inactive) | 1.01 (inactive) | 0.993 (inactive) | 1.03 (inactive) | 1 (inactive) | 1.11 (inactive)
8 | O=C(O)c1cc(-c2ccc(F)cc2F)ccc1O [Diflunisal] (20 µM) | 1.05 | 0.978 | 0.985 | 1.22 | 1.02 (inactive) | 1.01 (inactive) | 1.02 (inactive) | 1.07 (inactive) | 0.988 (inactive) | 1.02 (inactive) | 0.994 (inactive) | 1.1 (inactive)
9 | COc1ccnc(C[S+]([O-])c2nc3cc(OC(F)F)ccc3[nH]2)c1OC (stereo not drawn) [Pantoprazole sodium] (20 µM) | 1.18 | 1.22 | 1 | 0.958 | 0.936 (inactive) | 1.05 (inactive) | 1.05 (inactive) | 1.25 (inactive) | 1.01 (inactive) | 0.98 (inactive) | 1.02 (inactive) | 1.07 (inactive)
10 | CCN(CC)CCNC(=O)COc1ccc(OC)cc1 [Mefexamide hydrochloride] (20 µM) | 0.963 | 1.01 | 1.08 | 1.05 | 0.874 (inactive) | 1.07 (inactive) | 1.01 (inactive) | 1.02 (inactive) | 0.961 (inactive) | 1.05 (inactive) | 1.02 (inactive) | 0.977 (inactive)
11 | CCCCN(CCCC)CCCOC(=O)c1ccc(N)cc1 [Butacaine] (20 µM) | 1.11 | 1.03 | 1.02 | 1 | 1.03 (inactive) | 0.973 (inactive) | 0.951 (inactive) | 0.955 (inactive) | 1.01 (inactive) | 1.02 (inactive) | 1 (inactive) | 0.913 (inactive)
12 | Nc1nc(F)nc2c1ncn2[C@@H]1O[C@H](CO)[C@@H](O)[C@@H]1O [Fludarabine] (20 µM) | 0.775 | 0.524 | 0.982 | 0.936 | 0.976 (inactive) | 1.04 (inactive) | 0.796 (active) | 0.546 (inactive) | 0.965 (inactive) | 0.91 (inactive) | 1.02 (inactive) | 0.838 (inactive)
13 | CCC(=O)O[C@]1(C(=O)SCF)[C@H](C)C[C@H]2[C@@H]3C[C@H](F)C4=CC(=O)C=C[C@]4(C)[C@@]3(F)[C@@H](O)C[C@@]21C [Fluticasone propionate] (20 µM) | 0.911 | 0.976 | 1.03 | 0.998 | 1.04 (inactive) | 0.989 (inactive) | 0.935 (inactive) | 0.994 (inactive) | 1.01 (inactive) | 0.995 (inactive) | 1.01 (inactive) | 0.931 (inactive)
14 | CCOCC(O)COc1ccc(NC(=O)CC[S+](C)C)cc1 (stereo not drawn) [Suplatast Tosylate] (20 µM) | 0.999 | 1.04 | 0.988 | 1 | 1.03 (inactive) | 1.01 (inactive) | 0.978 (inactive) | 1.04 (inactive) | 1.02 (inactive) | 0.989 (inactive) | 0.991 (inactive) | 0.909 (inactive)
15 | Cc1cc(/C=C/c2ccc3cc(N(C)C)ccc3[n+]2C)c(C)n1-c1ccccc1 [Pyrvinium pamoate] (20 µM) | 1.21 | 1.12 | 0.958 | 0.853 | 0.936 (inactive) | 0.95 (inactive) | 0.975 (inactive) | 1.22 (inactive) | 1.01 (inactive) | 0.966 (inactive) | 1.02 (inactive) | 1.04 (inactive)
16 | OC[C@@H](O)[C@@H](O[C@@H]1O[C@H](CO)[C@H](O)[C@H](O)[C@H]1O)[C@H](O)[C@@H](O)CO [Lactitol] (50 µM) | 1.13 | 0.949 | 1.01 | 0.988 | 0.988 (inactive) | 0.997 (inactive) | 0.891 (inactive) | 0.938 (inactive) | 1.02 (inactive) | 0.997 (inactive) | 0.998 (inactive) | 0.858 (inactive)
17 | CN1CCCC(CC2c3ccccc3Sc3ccccc32)C1 (stereo not drawn) [Metixene hydrochloride] (20 µM) | 1.02 | 0.988 | 1.02 | 1.25 | 0.998 (inactive) | 1.06 (inactive) | 0.807 (inactive) | 0.956 (inactive) | 1.02 (inactive) | 0.999 (inactive) | 1.01 (inactive) | 0.88 (inactive)
18 | Cc1ncc([N+](=O)[O-])n1CC(O)CCl (stereo not drawn) [Ornidazole] (20 µM) | 0.007 | 0.984 | 1.04 | 0.0518 | 0.885 (inactive) | 0.00845 (active) | 0.0747 (active) | 0.976 (inactive) | 0.986 (inactive) | 0.962 (inactive) | 1.02 (inactive) | 0.0499 (active)
19 | C#CCN[C@@H]1CCc2ccccc21 [Rasagiline] (20 µM) | 0.963 | 0.959 | 0.993 | 0.87 | 1.02 (inactive) | 1.03 (inactive) | 1.02 (inactive) | 0.965 (inactive) | 0.981 (inactive) | 1.02 (inactive) | 0.974 (inactive) | 1.03 (inactive)
20 | NCc1ccccc1CC(=O)N[C@@H]1C(=O)N2C(C(=O)O)=C(CSc3nnnn3CC(=O)O)CS[C@H]12 [Ceforanide] (20 µM) | 0 | 1.11 | 1.08 | 0.307 | 0.726 (inactive) | 0.0212 (active) | 0.0541 (active) | 1.91 (active) | 1.09 (inactive) | 1.95 (active) | 1.07 (inactive) | 0.0519 (active)
21 | CN1CCc2c(c3ccccc3n2Cc2ccccc2)C1 [Mebhydroline 1,5-naphtalenedisulfonate] (20 µM) | 0.931 | 0.967 | 1.04 | 0.742 | 1.01 (inactive) | 1.05 (inactive) | 0.911 (inactive) | 0.987 (inactive) | 0.991 (inactive) | 0.982 (inactive) | 1.01 (inactive) | 0.898 (inactive)
22 | CC(C)(C)NC(=O)[C@@H]1CN(Cc2cccnc2)CCN1C[C@@H](O)C[C@@H](Cc1ccccc1)C(=O)N[C@H]1c2ccccc2C[C@H]1O [Indinavir sulfate] (20 µM) | 1.29 | 1.01 | 1.04 | 0.985 | 0.966 (inactive) | 1.04 (inactive) | 1.05 (inactive) | 1.02 (inactive) | 1.03 (inactive) | 1.05 (inactive) | 1 (inactive) | 1.02 (inactive)
23 | O=C(O)COC(=O)Cc1ccccc1Nc1c(Cl)cccc1Cl [Aceclofenac] (20 µM) | 1.1 | 1.11 | 1.14 | 0.993 | 0.97 (inactive) | 0.959 (inactive) | 0.984 (inactive) | 1.08 (inactive) | 1.01 (inactive) | 0.962 (inactive) | 1.01 (inactive) | 1.05 (inactive)
24 | CC(=O)SCC(Cc1ccccc1)C(=O)NCC(=O)OCc1ccccc1 (stereo not drawn) [Racecadotril] (20 µM) | 1.06 | 1 | 0.986 | 0.929 | 0.978 (inactive) | 0.941 (inactive) | 1.01 (inactive) | 0.991 (inactive) | 0.991 (inactive) | 0.985 (inactive) | 0.999 (inactive) | 0.954 (inactive)
